# According to paper PMC7862700, “An all-to-all approach to the identification of sequence-specific readers for epigenetic DNA modifications on cytosine”:
# Legend:
# Experiment in all cases: DAPPL (digital affinity profiling via proximity ligation, sequencing); 10 mM Tris-HCl pH 7.5, 50 mM NaCl, 1 mM DTT, 4% glycerol, room temperature, 30 min; GST-TFs on glutathione beads, 16-mer random dsDNA library, 0.1% formaldehyde crosslink after washing; high values mean tight binding
# [1] = target: T1, FLI1 (Homo sapiens, UniProt Q01543 1-452); settings: protein: recombinant; tags: N-terminal GST; dsDNA, one strand shown
# T1 sequence: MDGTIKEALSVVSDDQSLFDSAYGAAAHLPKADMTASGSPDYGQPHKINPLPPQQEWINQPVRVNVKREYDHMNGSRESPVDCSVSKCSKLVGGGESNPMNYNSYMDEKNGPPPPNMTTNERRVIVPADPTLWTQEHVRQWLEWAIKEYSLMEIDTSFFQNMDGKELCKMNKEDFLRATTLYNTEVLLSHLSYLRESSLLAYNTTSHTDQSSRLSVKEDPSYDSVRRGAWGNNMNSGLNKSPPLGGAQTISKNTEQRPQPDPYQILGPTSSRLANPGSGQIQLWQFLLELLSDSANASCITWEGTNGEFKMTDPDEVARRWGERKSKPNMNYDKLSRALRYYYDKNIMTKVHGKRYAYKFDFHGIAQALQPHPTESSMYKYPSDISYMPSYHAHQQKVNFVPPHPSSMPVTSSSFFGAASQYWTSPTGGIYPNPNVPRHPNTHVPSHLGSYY
# Outline: (§1)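 GST fusions of human transcription factors were expressed in yeast and captured with glutathione beads. Once given DNA barcodes and pooled alongside a tag-only sample, they were incubated for 30 min at room temperature with 200 nmole of a random double-stranded 16-mer DNA library in Tris/NaCl/DTT/glycerol buffer, then washed, crosslinked (0.1% formaldehyde), proximity-ligated, PCR-amplified and sequenced on an Illumina NextSeq500. The binding signal of each hexamer is its read frequency for a factor divided by its frequency for the tag-only sample.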
# [2] = target: T2, ELK1 (Homo sapiens, UniProt P19419 1-428); settings: protein: recombinant; tags: N-terminal GST; dsDNA, one strand shown
# T2 sequence: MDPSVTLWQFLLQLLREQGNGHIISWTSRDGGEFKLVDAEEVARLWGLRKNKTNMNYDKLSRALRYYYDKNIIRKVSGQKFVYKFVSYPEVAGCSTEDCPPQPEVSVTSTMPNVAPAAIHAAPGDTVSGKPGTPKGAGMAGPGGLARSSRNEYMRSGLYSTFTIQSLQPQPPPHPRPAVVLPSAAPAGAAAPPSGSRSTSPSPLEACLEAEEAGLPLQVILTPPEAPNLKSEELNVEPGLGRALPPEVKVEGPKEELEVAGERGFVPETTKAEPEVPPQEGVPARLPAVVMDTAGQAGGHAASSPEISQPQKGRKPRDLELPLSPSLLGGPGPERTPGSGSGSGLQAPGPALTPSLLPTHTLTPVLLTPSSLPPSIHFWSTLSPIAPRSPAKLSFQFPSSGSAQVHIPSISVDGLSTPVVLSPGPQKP
# Outline: as §1
# [3] = target: T3, GABPA (Homo sapiens, UniProt Q06546 1-454); settings: protein: recombinant; tags: N-terminal GST; dsDNA, one strand shown
# T3 sequence: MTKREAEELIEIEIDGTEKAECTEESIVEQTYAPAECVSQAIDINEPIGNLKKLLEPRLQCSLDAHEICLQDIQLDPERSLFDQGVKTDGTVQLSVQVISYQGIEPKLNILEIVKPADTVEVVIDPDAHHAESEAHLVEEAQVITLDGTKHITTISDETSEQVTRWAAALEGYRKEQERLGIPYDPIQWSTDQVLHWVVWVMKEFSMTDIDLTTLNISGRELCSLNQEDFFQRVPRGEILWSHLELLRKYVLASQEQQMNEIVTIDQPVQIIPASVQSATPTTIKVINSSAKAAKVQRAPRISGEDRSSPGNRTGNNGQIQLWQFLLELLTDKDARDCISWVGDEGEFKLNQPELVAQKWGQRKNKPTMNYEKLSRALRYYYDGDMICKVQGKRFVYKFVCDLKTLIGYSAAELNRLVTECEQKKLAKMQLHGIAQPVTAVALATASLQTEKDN
# Outline: as §1
# [4] = target: T4, ERG (Homo sapiens, UniProt P11308 1-479); settings: protein: recombinant; tags: N-terminal GST; dsDNA, one strand shown
# T4 sequence: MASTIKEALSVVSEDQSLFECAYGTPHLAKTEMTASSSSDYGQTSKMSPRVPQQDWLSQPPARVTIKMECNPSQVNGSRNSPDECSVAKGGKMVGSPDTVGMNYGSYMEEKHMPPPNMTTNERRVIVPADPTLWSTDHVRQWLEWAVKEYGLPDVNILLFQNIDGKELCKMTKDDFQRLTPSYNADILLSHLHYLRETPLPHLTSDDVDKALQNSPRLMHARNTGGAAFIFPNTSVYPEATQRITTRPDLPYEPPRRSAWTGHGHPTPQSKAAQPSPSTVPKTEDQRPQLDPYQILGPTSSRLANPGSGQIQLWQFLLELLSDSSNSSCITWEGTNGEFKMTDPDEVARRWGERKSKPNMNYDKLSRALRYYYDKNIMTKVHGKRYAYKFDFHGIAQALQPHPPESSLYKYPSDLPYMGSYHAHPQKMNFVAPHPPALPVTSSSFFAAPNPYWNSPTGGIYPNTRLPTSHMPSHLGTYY
# Outline: as §1
# [5] = target: ELF1 (Homo sapiens, UniProt P32519 1-619); settings: protein: recombinant; tags: N-terminal GST; dsDNA, one strand shown
# Outline: as §1
# [6] = target: T5, EHF (Homo sapiens, UniProt Q9NZC4 1-300); settings: protein: recombinant; tags: N-terminal GST; dsDNA, one strand shown
# T5 sequence: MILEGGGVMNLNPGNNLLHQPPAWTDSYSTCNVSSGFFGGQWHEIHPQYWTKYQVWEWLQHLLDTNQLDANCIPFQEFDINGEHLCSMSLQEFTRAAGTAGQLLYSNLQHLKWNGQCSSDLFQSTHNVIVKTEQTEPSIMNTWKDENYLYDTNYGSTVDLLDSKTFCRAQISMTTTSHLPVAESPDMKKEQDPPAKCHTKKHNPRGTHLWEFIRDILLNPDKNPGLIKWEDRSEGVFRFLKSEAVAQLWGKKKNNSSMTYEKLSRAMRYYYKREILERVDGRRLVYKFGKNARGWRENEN
# Outline: as §1
# [7] = target: SPI1 (Homo sapiens, UniProt P17947 1-270); settings: protein: recombinant; tags: N-terminal GST; dsDNA, one strand shown
# Outline: as §1
# [8] = target: SPIB (Homo sapiens, UniProt Q01892 1-262); settings: protein: recombinant; tags: N-terminal GST; dsDNA, one strand shown
# Outline: as §1
# [9] = target: T6, ELK3 (Homo sapiens, UniProt P41970 1-407); settings: protein: recombinant; tags: N-terminal GST; dsDNA, one strand shown
# T6 sequence: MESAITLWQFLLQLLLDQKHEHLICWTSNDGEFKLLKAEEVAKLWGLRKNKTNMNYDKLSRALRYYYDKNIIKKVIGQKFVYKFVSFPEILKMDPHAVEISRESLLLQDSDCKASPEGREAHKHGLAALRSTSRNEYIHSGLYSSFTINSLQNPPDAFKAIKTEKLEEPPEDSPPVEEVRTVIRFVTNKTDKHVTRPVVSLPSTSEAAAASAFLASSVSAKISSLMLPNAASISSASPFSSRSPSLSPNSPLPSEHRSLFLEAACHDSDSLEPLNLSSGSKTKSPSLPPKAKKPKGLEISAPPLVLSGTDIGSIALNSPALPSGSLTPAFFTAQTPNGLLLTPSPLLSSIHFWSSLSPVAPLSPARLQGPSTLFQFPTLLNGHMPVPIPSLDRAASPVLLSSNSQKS
# Outline: as §1
# [10] = target: T7, FEV (Homo sapiens, UniProt Q99581 1-238); settings: protein: recombinant; tags: N-terminal GST; dsDNA, one strand shown
# T7 sequence: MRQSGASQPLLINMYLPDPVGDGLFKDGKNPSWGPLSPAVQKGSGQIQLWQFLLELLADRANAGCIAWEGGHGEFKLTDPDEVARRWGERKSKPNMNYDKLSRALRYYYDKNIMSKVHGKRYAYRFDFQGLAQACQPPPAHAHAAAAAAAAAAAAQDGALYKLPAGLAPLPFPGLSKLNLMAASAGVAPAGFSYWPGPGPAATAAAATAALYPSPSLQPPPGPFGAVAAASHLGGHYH
# Outline: as §1
# [11] = target: ETV5 (Homo sapiens, UniProt P41161 1-510); settings: protein: recombinant; tags: N-terminal GST; dsDNA, one strand shown
# Outline: as §1
# [12] = target: HSF1 (Homo sapiens, UniProt Q00613 1-529); settings: protein: recombinant; tags: N-terminal GST; chain copies: 3; dsDNA, one strand shown
# Outline: as §1
# [13] = target: T8, SPIC (Homo sapiens, UniProt Q8N5J4 1-248); settings: protein: recombinant; tags: N-terminal GST; dsDNA, one strand shown
# T8 sequence: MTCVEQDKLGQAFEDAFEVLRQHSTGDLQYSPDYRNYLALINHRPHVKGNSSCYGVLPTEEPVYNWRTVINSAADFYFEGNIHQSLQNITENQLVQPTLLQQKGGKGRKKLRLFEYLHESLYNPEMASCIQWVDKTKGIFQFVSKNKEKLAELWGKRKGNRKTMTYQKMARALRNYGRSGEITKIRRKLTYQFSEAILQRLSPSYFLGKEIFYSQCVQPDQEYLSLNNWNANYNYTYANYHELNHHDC
# Outline: as §1
# [14] = target: ELF4 (Homo sapiens, UniProt Q99607 1-663); settings: protein: recombinant; tags: N-terminal GST; dsDNA, one strand shown
# Outline: as §1
# [15] = target: T9, ELK4 (Homo sapiens, UniProt P28324-2 1-405); settings: protein: recombinant; tags: N-terminal GST; dsDNA, one strand shown
# T9 sequence: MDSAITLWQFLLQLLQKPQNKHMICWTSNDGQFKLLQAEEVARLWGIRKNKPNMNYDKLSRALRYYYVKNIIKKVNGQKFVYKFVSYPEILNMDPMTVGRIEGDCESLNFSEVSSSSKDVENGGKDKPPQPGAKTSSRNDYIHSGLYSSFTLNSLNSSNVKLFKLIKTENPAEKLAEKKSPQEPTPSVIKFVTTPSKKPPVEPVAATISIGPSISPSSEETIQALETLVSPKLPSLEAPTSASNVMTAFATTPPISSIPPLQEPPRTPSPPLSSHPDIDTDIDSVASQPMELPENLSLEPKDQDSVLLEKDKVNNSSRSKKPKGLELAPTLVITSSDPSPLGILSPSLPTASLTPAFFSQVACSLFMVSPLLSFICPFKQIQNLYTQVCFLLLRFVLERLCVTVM
# Outline: as §1
# [16] = target: T10, ETV2 (Homo sapiens, UniProt O00321 1-342); settings: protein: recombinant; tags: N-terminal GST; dsDNA, one strand shown
# T10 sequence: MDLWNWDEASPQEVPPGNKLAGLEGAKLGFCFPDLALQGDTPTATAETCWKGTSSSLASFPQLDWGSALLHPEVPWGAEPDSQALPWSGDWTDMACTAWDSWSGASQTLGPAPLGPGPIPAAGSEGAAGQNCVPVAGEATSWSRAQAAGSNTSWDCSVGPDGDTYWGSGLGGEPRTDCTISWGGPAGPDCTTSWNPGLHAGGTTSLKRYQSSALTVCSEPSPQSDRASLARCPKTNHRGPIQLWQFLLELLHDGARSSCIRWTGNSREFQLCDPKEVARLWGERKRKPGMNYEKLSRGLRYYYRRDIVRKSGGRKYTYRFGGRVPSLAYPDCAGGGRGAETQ
# Outline: as §1
# [17] = target: T11, ELF3 (Homo sapiens, UniProt P78545 1-371); settings: protein: recombinant; tags: N-terminal GST; dsDNA, one strand shown
# T11 sequence: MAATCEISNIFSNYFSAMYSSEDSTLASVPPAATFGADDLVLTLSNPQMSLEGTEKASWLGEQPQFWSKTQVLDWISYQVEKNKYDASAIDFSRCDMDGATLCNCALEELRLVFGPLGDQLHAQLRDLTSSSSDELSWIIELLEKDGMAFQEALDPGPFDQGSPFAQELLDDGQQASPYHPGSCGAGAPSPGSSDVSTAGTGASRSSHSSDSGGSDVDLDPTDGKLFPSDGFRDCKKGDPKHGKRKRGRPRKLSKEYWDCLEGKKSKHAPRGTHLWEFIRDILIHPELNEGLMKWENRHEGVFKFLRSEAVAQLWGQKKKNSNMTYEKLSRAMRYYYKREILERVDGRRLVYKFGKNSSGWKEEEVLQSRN
# Outline: as §1
# [18] = target: CRX (Homo sapiens, UniProt O43186 1-299); settings: protein: recombinant; tags: N-terminal GST; dsDNA, one strand shown
# Outline: as §1
# [19] = target: ETV1 (Homo sapiens, UniProt P50549 1-477); settings: protein: recombinant; tags: N-terminal GST; dsDNA, one strand shown
# Outline: as §1
# HSF1, sequence (Q00613 whole entry): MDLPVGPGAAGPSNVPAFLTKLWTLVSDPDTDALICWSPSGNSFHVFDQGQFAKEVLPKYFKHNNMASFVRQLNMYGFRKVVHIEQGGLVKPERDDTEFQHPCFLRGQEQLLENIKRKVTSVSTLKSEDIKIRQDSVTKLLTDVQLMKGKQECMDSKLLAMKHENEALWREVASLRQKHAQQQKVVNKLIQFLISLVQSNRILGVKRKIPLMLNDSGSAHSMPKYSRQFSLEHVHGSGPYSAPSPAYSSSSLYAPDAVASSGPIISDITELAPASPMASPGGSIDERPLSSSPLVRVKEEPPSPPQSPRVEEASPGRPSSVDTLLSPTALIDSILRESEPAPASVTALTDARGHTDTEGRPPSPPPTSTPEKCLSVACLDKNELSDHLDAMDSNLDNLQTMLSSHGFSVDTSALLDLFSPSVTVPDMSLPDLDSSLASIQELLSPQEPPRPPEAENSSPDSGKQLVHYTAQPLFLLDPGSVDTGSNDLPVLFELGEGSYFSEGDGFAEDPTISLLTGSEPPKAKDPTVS
# ETV1, sequence (P50549 whole entry): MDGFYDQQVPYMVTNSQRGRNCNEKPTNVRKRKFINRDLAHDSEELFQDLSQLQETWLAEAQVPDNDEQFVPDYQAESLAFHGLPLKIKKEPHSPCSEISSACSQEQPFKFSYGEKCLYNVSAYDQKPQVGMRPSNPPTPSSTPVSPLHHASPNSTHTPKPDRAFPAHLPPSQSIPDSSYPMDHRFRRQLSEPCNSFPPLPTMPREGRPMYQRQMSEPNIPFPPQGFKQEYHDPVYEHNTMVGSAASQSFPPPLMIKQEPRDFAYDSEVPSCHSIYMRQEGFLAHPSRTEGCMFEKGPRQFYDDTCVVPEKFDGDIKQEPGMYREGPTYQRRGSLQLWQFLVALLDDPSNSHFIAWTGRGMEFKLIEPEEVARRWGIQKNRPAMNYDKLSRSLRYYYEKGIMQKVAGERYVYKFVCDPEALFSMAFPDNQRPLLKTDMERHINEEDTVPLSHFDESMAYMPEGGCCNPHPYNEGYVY
# ETV5, sequence (P41161 whole entry): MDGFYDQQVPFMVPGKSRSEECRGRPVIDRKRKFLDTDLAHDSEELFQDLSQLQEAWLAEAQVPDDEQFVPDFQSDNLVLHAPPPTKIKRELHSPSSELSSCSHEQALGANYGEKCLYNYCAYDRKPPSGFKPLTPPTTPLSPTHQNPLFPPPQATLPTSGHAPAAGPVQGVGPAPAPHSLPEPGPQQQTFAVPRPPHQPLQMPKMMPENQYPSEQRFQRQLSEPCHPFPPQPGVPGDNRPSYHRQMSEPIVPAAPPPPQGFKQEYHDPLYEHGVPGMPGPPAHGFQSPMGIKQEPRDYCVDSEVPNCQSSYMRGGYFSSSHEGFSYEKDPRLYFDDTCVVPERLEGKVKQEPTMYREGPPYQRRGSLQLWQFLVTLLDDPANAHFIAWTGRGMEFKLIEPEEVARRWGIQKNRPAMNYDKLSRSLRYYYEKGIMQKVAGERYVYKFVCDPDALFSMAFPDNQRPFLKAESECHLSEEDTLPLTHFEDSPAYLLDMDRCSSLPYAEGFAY
# ELF1, sequence (P32519 whole entry): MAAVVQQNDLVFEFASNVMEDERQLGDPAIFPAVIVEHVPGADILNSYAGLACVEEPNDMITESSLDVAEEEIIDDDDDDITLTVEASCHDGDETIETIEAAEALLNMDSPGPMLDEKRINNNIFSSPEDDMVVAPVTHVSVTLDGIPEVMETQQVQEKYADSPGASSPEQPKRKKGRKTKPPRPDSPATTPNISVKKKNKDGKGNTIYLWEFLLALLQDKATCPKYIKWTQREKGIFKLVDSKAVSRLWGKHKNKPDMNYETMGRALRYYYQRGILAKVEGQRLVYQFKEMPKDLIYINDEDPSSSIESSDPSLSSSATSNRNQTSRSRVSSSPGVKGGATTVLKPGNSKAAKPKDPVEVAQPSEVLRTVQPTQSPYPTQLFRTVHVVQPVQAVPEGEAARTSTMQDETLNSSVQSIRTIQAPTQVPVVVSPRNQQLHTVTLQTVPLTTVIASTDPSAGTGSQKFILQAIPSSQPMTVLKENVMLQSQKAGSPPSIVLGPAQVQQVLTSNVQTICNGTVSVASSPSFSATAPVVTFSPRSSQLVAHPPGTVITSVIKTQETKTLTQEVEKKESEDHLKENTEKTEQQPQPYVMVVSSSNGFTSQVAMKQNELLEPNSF
# CRX, sequence (O43186 whole entry): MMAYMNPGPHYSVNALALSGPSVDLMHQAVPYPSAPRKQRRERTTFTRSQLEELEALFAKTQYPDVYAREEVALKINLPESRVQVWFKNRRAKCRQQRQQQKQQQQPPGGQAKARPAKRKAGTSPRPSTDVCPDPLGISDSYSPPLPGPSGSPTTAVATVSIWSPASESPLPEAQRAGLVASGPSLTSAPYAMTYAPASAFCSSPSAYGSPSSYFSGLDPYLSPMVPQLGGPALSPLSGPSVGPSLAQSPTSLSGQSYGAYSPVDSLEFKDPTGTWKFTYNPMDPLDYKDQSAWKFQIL
# ELF4, sequence (Q99607 whole entry): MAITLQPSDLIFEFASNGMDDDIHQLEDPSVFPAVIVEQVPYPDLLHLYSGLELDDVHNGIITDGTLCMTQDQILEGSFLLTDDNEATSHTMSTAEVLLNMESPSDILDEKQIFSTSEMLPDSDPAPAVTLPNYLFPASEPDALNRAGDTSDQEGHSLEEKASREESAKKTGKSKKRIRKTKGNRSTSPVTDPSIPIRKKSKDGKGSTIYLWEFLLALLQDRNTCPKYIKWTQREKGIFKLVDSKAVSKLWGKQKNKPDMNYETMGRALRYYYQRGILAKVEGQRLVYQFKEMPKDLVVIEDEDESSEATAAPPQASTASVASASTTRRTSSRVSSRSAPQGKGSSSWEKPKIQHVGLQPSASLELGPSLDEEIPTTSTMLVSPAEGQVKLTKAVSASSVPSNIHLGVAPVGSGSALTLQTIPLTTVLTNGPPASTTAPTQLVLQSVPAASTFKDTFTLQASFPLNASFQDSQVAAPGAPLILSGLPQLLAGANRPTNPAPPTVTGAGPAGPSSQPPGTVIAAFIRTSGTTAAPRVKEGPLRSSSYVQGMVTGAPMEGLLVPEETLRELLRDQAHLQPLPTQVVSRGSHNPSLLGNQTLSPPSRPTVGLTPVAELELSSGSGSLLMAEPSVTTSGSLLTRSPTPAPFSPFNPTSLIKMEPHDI
# SPIB, sequence (Q01892 whole entry): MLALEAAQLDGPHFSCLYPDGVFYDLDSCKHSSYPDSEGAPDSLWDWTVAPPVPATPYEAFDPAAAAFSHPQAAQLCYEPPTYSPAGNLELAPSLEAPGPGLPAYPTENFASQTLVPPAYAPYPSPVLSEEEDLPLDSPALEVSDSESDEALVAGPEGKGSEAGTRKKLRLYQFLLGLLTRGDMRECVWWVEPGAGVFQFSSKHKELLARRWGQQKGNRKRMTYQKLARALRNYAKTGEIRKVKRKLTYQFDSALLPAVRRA
sequence,measurement,setting,value
ACTAAC,binding signal,[1],"1.21 fold enrichment (6-mer frequency, TF over GST control)"
same,binding signal,[2],"1.3 fold enrichment (6-mer frequency, TF over GST control)"
same,binding signal,[3],"1.26 fold enrichment (6-mer frequency, TF over GST control)"
same,binding signal,[4],"1.32 fold enrichment (6-mer frequency, TF over GST control)"
same,binding signal,[5],"1.3 fold enrichment (6-mer frequency, TF over GST control)"
same,binding signal,[6],"1.27 fold enrichment (6-mer frequency, TF over GST control)"
same,binding signal,[7],"1.33 fold enrichment (6-mer frequency, TF over GST control)"
same,binding signal,[8],"1.24 fold enrichment (6-mer frequency, TF over GST control)"
same,binding signal,[9],"1.25 fold enrichment (6-mer frequency, TF over GST control)"
same,binding signal,[10],"1.25 fold enrichment (6-mer frequency, TF over GST control)"
same,binding signal,[11],"1.26 fold enrichment (6-mer frequency, TF over GST control)"
same,binding signal,[12],"1.08 fold enrichment (6-mer frequency, TF over GST control)"
same,binding signal,[13],"1.27 fold enrichment (6-mer frequency, TF over GST control)"
same,binding signal,[14],"1.33 fold enrichment (6-mer frequency, TF over GST control)"
same,binding signal,[15],"1.19 fold enrichment (6-mer frequency, TF over GST control)"
same,binding signal,[16],"1.19 fold enrichment (6-mer frequency, TF over GST control)"
same,binding signal,[17],"1.25 fold enrichment (6-mer frequency, TF over GST control)"
same,binding signal,[18],"1.18 fold enrichment (6-mer frequency, TF over GST control)"
same,binding signal,[19],"1.25 fold enrichment (6-mer frequency, TF over GST control)"
